Shown are actives, neighbours in structure and some others; about 7.5% of the full set was active somewhere.
ELG1 genotoxic: induces genotoxicity in HEK293T cells with luciferase-tagged ELG1; HEK293T ELG1-luciferase reporter, luminescence, 16 h; Potency, µM (series often up to 46 µM), most hits filed as activators; hit rate 1.3% among 330,000; note: nearly all actives have a fitted effect of over 60% in size
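Screening used a luciferase reporter fused to human ELG1 in HEK293T cells. Luminescence was read on a CCD plate imager after 16 hr exposure and 30 min ONE-Glo incubation.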
FLuc counter: firefly luciferase modulation, counter-screen for miR-21 project. Potency, µM (doses to about 57.5 µM), most hits filed as inhibitors. hit rate 6.9% among 360,000. P08659. purified FLuc, Km substrates, luminescence inhibition; note: nearly all actives have a fitted effect of over 55% in size
Target sequence (P08659 whole entry, looked up): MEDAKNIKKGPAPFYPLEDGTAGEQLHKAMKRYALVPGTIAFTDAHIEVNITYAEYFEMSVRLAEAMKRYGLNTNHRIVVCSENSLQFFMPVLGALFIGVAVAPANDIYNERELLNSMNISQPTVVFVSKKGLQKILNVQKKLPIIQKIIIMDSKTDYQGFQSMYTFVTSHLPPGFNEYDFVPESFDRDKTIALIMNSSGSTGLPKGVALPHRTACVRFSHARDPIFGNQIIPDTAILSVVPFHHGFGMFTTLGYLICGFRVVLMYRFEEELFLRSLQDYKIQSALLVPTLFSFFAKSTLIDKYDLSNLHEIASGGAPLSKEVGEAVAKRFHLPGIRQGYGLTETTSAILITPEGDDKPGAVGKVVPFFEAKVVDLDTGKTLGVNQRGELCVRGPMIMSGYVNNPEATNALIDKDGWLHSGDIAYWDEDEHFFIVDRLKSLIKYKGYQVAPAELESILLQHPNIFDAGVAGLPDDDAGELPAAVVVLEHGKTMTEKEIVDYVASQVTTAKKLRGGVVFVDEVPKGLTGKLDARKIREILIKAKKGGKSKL
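Purified P. pyralis luciferase (10nM final) with 10uM D-luciferin and 10uM ATP (Km levels) in 50mM Tris acetate pH 7.5, 10mM Mg acetate, 0.01% Tween-20, 0.05% BSA; qHTS 6-point titration, ~60 µM downward; luminescence read.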
Rab9 prom act: activators of Rab9 promoter. Huh7 Rab9 promoter-luciferase reporter, luminescence, 24 h. Potency, µM (doses to about 9.22 µM), actives largely listed as activators. hit rate 2.8% among 320,000; note: nearly all actives have a fitted effect of over 60% in size
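Luminescence from Amplite-detected luciferase (10 minutes, ambient) reports Rab9 promoter activation. Before that, stable Rab9-luciferase Huh7 cells (1500/well, reduced-serum OP-MEM I plus 10% FBS) were exposed to compound for 24 hours at 37C.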
SMN2 splice enh: increases expression of the SMN2 splice variant; Potency, µM (highest dose often 46.1 µM), actives largely listed as activators; HEK293 SMN2-luciferase splicing reporter, luminescence, 30-36 h; hit rate 2.8% among 210,000; note: nearly all actives have a fitted effect of over 55% in size
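qHTS luciferase splicing reporter: luminescence rises when SMN2 exon 7 is included in transfected HEK293 cells. Compound exposure lasted 30-36 h at 37C, with 4.5 mM final sodium butyrate as control, followed by a ONE-Glo read.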
NPC1 promoter act: NPC1 promoter activation; Huh7 NPC1 promoter luciferase reporter, 24 h; Potency, µM (titrated, usually from 9.22 µM), usual class: activators; hit rate 2.4% among 320,000; AID 485313; note: nearly all actives have a fitted effect of over 60% in size
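Compounds in DMSO were transferred onto Huh7 NPC1-luciferase reporter cells pre-incubated 2 h; after 24 h at 37 °C, Amplite reagent was dispensed and luminescence recorded 10 min later.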
Luc counter: Kinase-Glo luciferase inhibition (counter-screen); Kinase-Glo luciferase, ATP luminescence, 8 min; Potency, µM (doses to about 38.3 µM), actives largely listed as inhibitors; hit rate 0.28% among 200,000; note: nearly all actives have a fitted effect of over 60% in size
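Kinase-Glo luciferase light output from ATP and luciferin was measured with 10 uM ATP, within the enzyme's linear range. Buffer: 50 mM imidazole pH 7.2, 50 mM KCl, 7 mM MgCl2, 0.01% Tween 20, 0.05% BSA; luminescence read after 8 min at ambient temperature.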
Hits are given with their value; – = inactive; ? = inconclusive; · = no result shown; [ ] = remark or other dose. Calls come from the whole dose curve; as a rule, active = well fitted curve in the direction sought with a large enough effect; inconclusive = small, poorly fitted or top-dose-only effect, or another doubt; inactive = no such curve, though single readings can be large; an effect the other way counts as inactive or inconclusive.

SMILES | ELG1 genotoxic | FLuc counter | Rab9 prom act | SMN2 splice enh | NPC1 promoter act | Luc counter
O=C1NC(=S)N(C2CC2)C(=O)/C1=C/c1ccc2c(c1)CCN2CCCCl | ? | 19µM | – | – | – | –
Cc1ccc(NC(=O)c2snnc2C)cc1Cl | – | – | – | – | – | –
CCc1ccc(N2C(=O)NC(=O)/C(=C\c3cccn3CCOc3ccc(C(C)C)cc3)C2=O)cc1 | 10.3µM | – | ? | – | – | –
Cc1ccc(OCC(=O)N/N=C\c2ccc(O)c([N+](=O)[O-])c2)c([N+](=O)[O-])c1 | – | 27µM | – | – | – | –
CCCOC(=O)[C@@H]1[C@@H](C(=O)O)[C@H]2CC[C@@H]1O2 | · | · | · | –[9.22 µM] | · | –[7.66 µM]
COc1ccc(NC(=O)CCCn2c(=O)oc3ccccc32)cc1Cl | ? | 12µM | ? | ? | ? | –
Cn1c(O)c(C2=NNC(c3ccc(Cl)cc3)C2)c(=O)n(C)c1=O (stereo unspecified) | – | 9.53µM | – | · | – | ·
Cc1cc(/C=C2\C(=O)NC(=O)N(c3cccc(F)c3)C2=O)c(C)n1-c1ccc(C(=O)O)c(Cl)c1 | – | – | – | · | – | ·
CCOc1ccc(OC(=O)c2ccc3c(=O)n4c(nc3c2)CCC4)cc1 | – | 12µM | – | · | – | ·
COc1cc2c(cc1OC)[C@@]13CCN4CC5=CCO[C@H](CC(=O)O)[C@@H]([C@H]1N2)[C@H]5C[C@H]43 | · | · | · | –[9.22 µM] | · | –[7.66 µM]
Cc1cc(C)cc(N2C(=O)NC(=O)/C(=C/c3cccn3-c3ccc(Cl)cc3)C2=O)c1 | – | – | – | – | – | –
Cc1ccc(/C=C2\C(=O)NC(=S)N(c3cccc(F)c3)C2=O)o1 | – | 16.9µM | – | · | – | ·
C[C@@]12CC[C@H](O[C@@H]3O[C@H](CO)[C@@H](O)[C@H](O)[C@@H]3O)C[C@@H]1CC[C@H]1[C@H]2CC[C@@]2(C)[C@@H](C3=CCOC3=O)CC[C@]12O | · | · | · | –[9.22 µM] | · | –[7.66 µM]
CCN1C(=O)/C(=C/c2ccc3c(c2)CCN3CCCCl)C(=O)NC1=S | ? | ? | – | – | – | ?
O=C1NC(=O)N(c2ccc3c(c2)OCO3)C(=O)/C1=C/c1ccsc1 | – | 19µM | – | – | – | –
O=C(NCC(c1cccnc1)N1CCOCC1)Oc1ccccc1 (stereo unspecified) | ? | 15µM | ? | 14µM | – | –
O=c1[nH]c(O)c(N=Nc2ccc(SC(F)F)cc2)c(=O)[nH]1 | – | 2.4µM | ? | · | – | ·
Cc1cccn2c(=O)c3c(nc12)N1CCCCCC1C1(C3)C(=O)N(C)C(=O)N(C)C1=O (stereo unspecified) | – | – | – | · | – | ·
Cc1c([C@@H](C)C2NC[C@H](C)C[C@@H]2O)ccc2c1C[C@@H]1[C@H]2CC=C2C[C@@H](O)CC[C@@]21C (stereo partly specified) | · | · | · | –[9.22 µM] | · | –[7.66 µM]
Cc1ccc(N2C(=O)NC(=O)/C(=C/c3ccc(-c4ccc(C(=O)O)c(Cl)c4)o3)C2=O)cc1 | – | 10.7µM | – | – | – | –
Cc1ccc(C(=O)Nc2c(C(=O)Nc3ccc(C)c(C)c3)sc3nc(C)cc(C)c23)cc1 | · | 10.7µM | · | 12.6µM | · | ·
O=C(O)CNC(=O)c1ccc([As](=O)(O)O)cc1 | · | · | · | –[9.22 µM] | · | –[7.66 µM]
CN1C(=O)C(=Cc2ccccc2OCc2ccc(Cl)cc2)C(=O)N(C)C1=O | ? | 9.53µM | – | ? | – | –
O=c1[nH]c(O)c(/C=C2/C=CC(c3cc(Cl)ccc3Cl)=N2)c(=O)[nH]1 | – | 6.7µM | – | · | – | ·
O=C1NC(=O)C(=Cc2cccc(OCCOc3ccccc3)c2)C(=O)N1 | ? | 15µM | 0.32µM | · | 0.56µM | ·
SMILES | ELG1 genotoxic | FLuc counter | Rab9 prom act | SMN2 splice enh | NPC1 promoter act | Luc counter
CC(C)(C)c1cc(C#N)cc(Br)c1OP(=O)(Oc1c(Br)cc(C#N)cc1C(C)(C)C)c1ccccc1 | · | · | · | –[9.22 µM] | · | –[7.66 µM]
COc1ccc(C(C)=O)cc1CC(C(=O)c1ccc(Br)cc1)N(C)C (stereo unspecified) | – | – | – | – | – | –
CC1(C)[C@@H]2CC[C@]1(C)CN(CCC[N+](C)(C)C)C2 | · | · | · | –[9.22 µM] | · | –[7.66 µM]
CCN(CC)c1ccc(C=C2C(=O)NC(=S)NC2=O)cc1 | ? | 19µM | – | · | – | ·
O=C(C1CC(c2ccc(F)cc2)=NO1)N1CCC2(CC1)OCCO2 (stereo unspecified) | 21µM | 17µM | ? | – | – | –
Cc1cc(/C=C2\C(=O)NC(=O)N(Cc3ccco3)C2=O)c(C)n1-c1ccc(C(=O)O)cc1 | – | – | – | · | – | ·
C[n+]1c(/C=C\c2ccc(O)c3ncccc23)[se]c2ccccc21 | · | · | · | –[9.22 µM] | · | –[7.66 µM]
CN1/C(=C\C=Nc2ccccc2)C(C)(C)c2ccccc21 | – | – | – | · | – | ·
Nc1c(C(=O)Nc2ccc([As](=O)(O)O)cc2)cnc2nnnn12 | · | · | · | –[9.22 µM] | · | –[7.66 µM]
CNC(=O)COC(=O)c1ccc(-c2nc3ccccc3s2)s1 | 3.7µM | 1.1µM | – | 16µM | ? | –
NNc1nncn1N | · | · | · | –[9.22 µM] | · | –[7.66 µM]
CC(C)c1ccc(C(c2c(O)c3ccccc3oc2=O)c2c(O)c3ccccc3oc2=O)cc1 | · | · | · | –[9.22 µM] | · | –[7.66 µM]
O=C(C1CC(c2ccc(Cl)c(Cl)c2)=NO1)N1CCC2(CC1)OCCO2 (stereo unspecified) | 7.3µM | 15µM | 2µM | 13µM | 2.2µM | –
Clc1cccc(/C=N\Nc2nccs2)c1 | 20.6µM | 13.5µM | ? | – | ? | –
O=C1NC(=O)N(Cc2ccc(F)cc2)C(=O)/C1=C/c1cccs1 | ? | ? | – | – | – | –
Cc1ccc(-n2c(C)cc(/C=C3/C(=O)NC(=O)N(Cc4ccco4)C3=O)c2C)cc1 | – | 19µM | – | – | – | –
N#CC(c1cccnc1)N1CCOCC1 (stereo unspecified) | – | – | – | · | – | ·
O=C1NC(=O)N(c2ccccc2)C(=O)/C1=C/c1ccc2c(c1)Cc1ccccc1-2 | – | 21µM | – | – | – | –
O=c1oc2ccccc2c(O)c1C(c1ccc([N+](=O)[O-])cc1)c1c(O)c2ccccc2oc1=O | – | 19µM | – | – | – | –
COc1ccc(CN2C(=O)NC(=O)/C(=C/c3ccc([N+](=O)[O-])o3)C2=O)cc1 | – | 19µM | – | – | – | –
O=C(Nc1ccccc1F)Oc1cccc(OC(=O)Nc2ccccc2F)c1 | – | 16.9µM | 2.82µM | · | 3.55µM | ·
CCCCCCCCCC[Si](C)(C)CCC(=O)NC(Cc1ccc(C)cc1)c1ccccc1 (stereo unspecified) | · | · | – | ? | – | –
O=C(O)[C@@H](O)[C@@H](O)C1[O][Sb][O][C@@H]1CO (stereo partly specified) | · | · | · | –[9.22 µM] | · | –[7.66 µM]
CCOC(=O)CSc1ncnc2c1cnn2-c1ccccc1 | – | 12µM | – | ? | – | –
O=C(N1CCOCC1)C1(c2ccccc2)CCNCC1 | · | · | · | –[9.22 µM] | · | –[7.66 µM]
SMILES | ELG1 genotoxic | FLuc counter | Rab9 prom act | SMN2 splice enh | NPC1 promoter act | Luc counter
C1C[C@@H]2CN(CCCN3CCOCC3)[C@@H](C1)O2 | · | · | · | –[9.22 µM] | · | –[7.66 µM]
C=C(C)c1ccccc1 | – | – | – | – | – | ·
Cc1ccc2nc(N3CCN(C)CC3)[nH]c2c1 | 16.4µM | 26.9µM | ? | – | ? | –
O=C(CN1CCCC1=O)Nc1ccccc1 | – | – | – | – | – | –
COc1ccc2nc(NC3=NCCN3)sc2c1 | 18µM | 5.4µM | 2.5µM | 10µM | 2.8µM | –
C=CCNC(=S)Nc1ccc(OC(=O)Nc2ccc(Cl)c(Cl)c2)cc1 | – | – | – | · | – | ·

Source: PubChem (National Center for Advancing Translational Sciences (NCATS))
